Reference: PubChem BioAssay (Tox21)
Records with an inconclusive call do not appear. Entries that show only a call come without a potency. Values without a mark were called inactive. Active and inactive are the calls of the source. The call rests on the fitted dose curve; in most records, active means well fitted inhibition curve with a large enough effect in the repeat runs; inconclusive means weak or mixed curves; inactive means no such curve, though single readings can be large or run the other way.
Potency means the concentration at half of the fitted maximal effect.

What follows are compounds tested against Cytochrome P450 2C19 (Homo sapiens) (UniProt P33261) (assay: Cytochrome P450 Family 2 Subfamily C Member 19 (CYP2C19) small molecule antagonists: luciferase reporter qHTS assay (AID 1671197; further: nearly all actives have a fitted effect of over 65% in size)). Conditions: P450-Glo CYP2C19 enzyme, luciferin luminescence, 1 h; series mostly up to 115 µM.
Cytochrome P450 2C19 (Homo sapiens), sequence (P33261 whole entry, looked up): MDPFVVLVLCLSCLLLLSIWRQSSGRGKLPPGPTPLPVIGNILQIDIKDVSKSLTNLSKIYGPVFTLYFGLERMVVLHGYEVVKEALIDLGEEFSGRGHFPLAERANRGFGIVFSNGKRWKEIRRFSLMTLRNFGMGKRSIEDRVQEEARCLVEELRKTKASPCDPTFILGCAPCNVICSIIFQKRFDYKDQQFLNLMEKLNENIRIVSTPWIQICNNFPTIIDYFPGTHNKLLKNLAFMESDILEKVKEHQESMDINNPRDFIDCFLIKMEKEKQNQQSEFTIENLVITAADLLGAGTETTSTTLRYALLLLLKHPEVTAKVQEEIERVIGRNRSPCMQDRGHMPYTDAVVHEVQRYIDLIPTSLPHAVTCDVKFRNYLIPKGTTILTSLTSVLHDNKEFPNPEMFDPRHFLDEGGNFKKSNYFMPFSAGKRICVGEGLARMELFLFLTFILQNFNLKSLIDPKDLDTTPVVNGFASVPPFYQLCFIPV
Text: National Center for Advancing Translational Sciences [NCATS]
U.S. Environmental Protection Agency [EPA]
National Institutes of Environmental Health Sciences [NIEHS]
National Toxicology Program [NTP]
U.S. Food and Drug Administration [FDA]
Cytochrome P450 (CYP) enzymes are membrane-bound hemeproteins that play a key role in metabolism of drugs and xenobiotics. Evaluation of the effect of chemicals on CYP isozymes is useful to minimize the adverse drug reactions and toxicities in drug development process. Tox21 chemicals were tested for their effect on CYP enzyme activities by using P450-Glo (TM) screening systems (Promega Corporation, Madison, WI). These systems provide a luminescent method containing proluciferin substrates and are converted to luciferin products by CYP isozymes. The luciferin products formed are detected with a luciferin detection reagent, and the amount of light produced is proportional to CYP activity. P450-Glo (TM) CYP2C19 screening system (Catalog. No. V9880) was used to detect the compounds that interfere in CYP2C19 activity. The positive control compound used for CYP2C19 assay is ketoconazole (Sigma-Aldrich, St. Louis, MO).
Tox21 Assay Protocol Summary:
Two ul of enzyme-substrate mix was dispensed into medium binding white/solid 1536-well plates (Greiner Bio-One North America Inc., Monroe, NC) using a BioRaptr Flying Reagent Dispenser (FRD, Beckman Coulter, Brea, CA). Compounds dissolved in DMSO and positive control (ketoconazole) were transferred to the assay plates at 23 nl using a Pintool station (Wako, San Diego, CA). The assay plates were incubated at room temperature for 10 min. Then 2 ul of NADPH regeneration solution was added to each well of the assay plates using an FRD and incubated at 37C for 1 h. The reaction was stopped by adding 4 ul of detection reagent using an FRD and after 20 min incubation at room temperature the luminescence signal was measured using a ViewLux plate reader (Perkin Elmer, Shelton, CT). Data were expressed as relative luminescence units.
With `CCc1ccc(Br)cc1` the Potency was “inactive”.
With `CC1(C)CCC[C@]2(C)[C@H]3CCO[C@]3(C)CC[C@@H]12` the Potency was “inactive”.
For `Clc1ccnc(Cl)n1`, the Potency was “inactive”.
For `CCCC[P+](C)(CCCC)CCCC`, the Potency was “inactive”.
For `C#C[C@]1(OC(C)=O)CC[C@H]2[C@@H]3CCC4=C/C(=N/O)CC[C@@H]4[C@H]3CC[C@@]21CC`, the Potency was 4.36 µM (active).
`S=C([S-])NCCNC(=S)[S-].S=C([S-])NCCNC(=S)[S-].[Mn+2].[Zn+2]` was tested, and the Potency was 4.36 µM (active).
In the case of `CC(C)(C)NSc1nc2ccccc2s1`, the Potency is reported as 32.2 µM (active).
`CN(C)CCN1CCN(c2cccc(Cl)c2)C1=O` was tested, and the Potency was “inactive”.
In the case of `C1CCC(SSC2CCCCC2)CC1`, the Potency is reported as “inactive”.
In the case of `Cc1ccc(O)c(N)c1`, the Potency is reported as 35.6 µM (active).
With `CC(C)(c1cc(Br)c(OCC(Br)CBr)c(Br)c1)c1cc(Br)c(OCC(Br)CBr)c(Br)c1` (stereo not given) the Potency was “inactive”.
`CC(C)(C)CC(C)(C)c1ccc(Nc2ccc(C(C)(C)CC(C)(C)C)cc2)cc1` was tested, and the activity change, negative = inhibition was -21.4% [at 10.5 µM].
In the case of `CCOC(=O)c1ccc(C2CCC(NC[C@H](O)COc3ccc(O)c(NS(C)(=O)=O)c3)CC2)cc1` (stereo not given in full), the Potency is reported as 32.8 µM (active).
For `O=C(O)Cc1ccccc1Nc1c(Cl)cccc1Cl`, the Potency was “inactive”.
With `CC1(C)[C@@H](O)CC[C@]2(C)[C@H]3C(=O)C=C4[C@@H]5C[C@@](C)(C(=O)O)CC[C@]5(C)CC[C@@]4(C)[C@]3(C)CC[C@@H]12` the Potency was “inactive”.
`S=c1nccc[nH]1` was tested, and the Potency was 31.8 µM (active).
`COc1ccc(NC(=O)CC(C)=O)cc1` was tested, and the Potency was “inactive”.
With `CC1=Nc2ccccc2C1(C)C` the Potency was 63.4 µM (active).
With `CCCCCCCC/C=C\CCCCCCCCN` the Potency was 4.36 µM (active).
With `CCO[C@@H]1O[C@H](C(COCc2ccccc2)OCc2ccccc2)[C@H](OCc2ccccc2)[C@H]1O` (stereo not given in full) the Potency was 4.9 µM (active).
`O=[N+]([O-])c1ccc(F)c(Cl)c1` was tested, and the Potency was 79.9 µM (active).
`CC(C(=O)O)c1ccc2c(c1)[nH]c1ccc(Cl)cc12` (stereo not given) was tested, and the Potency was “inactive”.
`CCCCCC(C)OC(=O)COc1ccc(Cl)c2cccnc12` (stereo not given) was tested, and the Potency was 7.96 µM (active).
For `C[C@H]1NCc2cc(-c3ccc4c(=O)c(C(=O)O)cn(C5CC5)c4c3OC(F)F)ccc21`, the activity change, negative = inhibition was -6.59% [at 23.6 µM].
`CCCCCCCCCCCCCC[N+](C)(C)C` was tested, and the Potency was 63.2 µM (active).
For `C/C=C/C=C/COC(=O)C(C)C`, the Potency was 79.6 µM (active).
For `CCC(CC)C(C)CCOC(C)=O` (stereo not given), the Potency was “inactive”.
For `C=C(CC)C(=O)c1ccc(OCC(=O)O)c(Cl)c1Cl`, the Potency was “inactive”.
With `CN1CCN2c3ccccc3Cc3ccccc3C2C1` (stereo not given) the Potency was “inactive”.
`Cc1ccc(O)c(O)c1` was tested, and the Potency was “inactive”.
`O=C(O)c1cc(=O)c2ccccc2o1` was tested, and the Potency was “inactive”.
With `C=Cc1ccccc1C=C` the Potency was “inactive”.
For `C#Cc1ccc(-c2ccccc2F)cc1`, the Potency was 7.76 µM (active).
For `CC1(C)CC(O)CC(C)(C)N1`, the Potency was “inactive”.
In the case of `CC/C=C\CCCCCO`, the Potency is reported as “inactive”.
`OC1CCCc2ccccc21` (stereo not given) was tested, and the Potency was “inactive”.
For `CN(C)[C@@H](CCOc1cccc2ccccc12)c1ccccc1`, the Potency was 0.977 µM (active).
In the case of `O=c1oc2cc(O)ccc2c2oc3cc(O)ccc3c12`, the Potency is reported as 76.4 µM (active).
In the case of `Nc1nc(-c2ccccc2)cs1`, the Potency is reported as 5.01 µM (active).
For `CCO[Si](OCC)(OCC)OCC`, the Potency was “inactive”.
